Data taken from PubChem BioAssay (EPA / NIEHS).
Calls of active or inactive are those of the source. Rule for the calls: active = hit-call score of the fitted dose curve at least 0.9, where 1 is the maximum; inactive = score below 0.9.

The compounds below were run on TTR (gene 7276) (assay: CCTE_GLTED_hTTR_0.125uM: CCTE's human Transthyretin (hTTR) Inhibition Assay, with 0.125uM TTR, Great Lakes Toxicology and Ecology Division (GLTED) Lab (AID 2284431);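 note: hits lower the fluorescence signal relative to DMSO baseline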).
Procedure, shortened: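 TTR 0.125uM + test chemical, 2 h; ANSA probe displacement; ex 380/em 475 fluorescence; signal loss vs DMSO control.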

SMILES	AC50
OCc1cccc(Oc2ccccc2)c1	12200 nM (active)
O=C(Nc1ccc2c(O)c(N=Nc3ccc(N=Nc4ccc(S(=O)(=O)O)cc4)cc3)c(S(=O)(=O)O)cc2c1)c1ccccc1	9920 nM (active)
Oc1ccc2cc(SSc3ccc4cc(O)ccc4c3)ccc2c1	113 nM (active)
Cc1ccc(S(=O)(=O)Oc2ccc(N=Nc3ccc(-c4ccc(N=Nc5c(O)ccc6cc(S(=O)(=O)O)cc(S(=O)(=O)O)c56)c(C)c4)cc3C)cc2)cc1	912 nM (active)
COc1ccc(N=Nc2cc(C)c(N=Nc3ccc(S(=O)(=O)O)cc3)cc2OC)cc1	385 nM (active)
CC(C)CCCCCCCCCCCCCCC(=O)O	891 nM (active)
CCCCCCC(CO)CCCC (configuration not stated)	46700 nM (active)
N[C@@H](Cc1cc(I)c(Oc2cc(I)c(O)c(I)c2)c(I)c1)C(=O)O	82.2 nM (active)
O=[N+]([O-])c1ccc(O)cc1C(F)(F)F	111 nM (active)
Nc1ccc2cc(S(=O)(=O)O)cc(O)c2c1N=Nc1ccccc1C(F)(F)F	39.7 nM (active)
BrCc1cccc(Oc2ccccc2)c1	4220 nM (active)
Cc1cc(S(=O)(=O)O)ccc1N=Nc1c(O)ccc2ccccc12	79 nM (active)
CCCCC(CC)COC(=O)c1ccc(O)cc1 (configuration not stated)	434 nM (active)
Nc1ccccc1[N+](=O)[O-]	20300 nM (active)
CCCCCCCCc1ccc(S(=O)(=O)O)cc1	2970 nM (active)
CC(C)c1ccccc1O	32400 nM (active)
C=C[Si]1(C)O[Si](C)(C=C)O[Si](C)(C=C)O[Si](C)(C=C)O1 (configuration not stated)	50000 nM (active)
